Assay outcomes from PubChem.
The list is not random: actives were taken first. Their share in the collection is about 19%.
ELG1 repair inh = inhibitors of ELG1-dependent DNA repair in HEK293T cells | HEK293T ELG1-luciferase reporter, luminescence, 16 h; DNA damage induced by 5-fluorouridine | Potency, µM (top dose mostly 46.1 µM), usual class: inhibitors | hit rate 2.3% among 330,000 | AID 504467; further: nearly all actives have a fitted effect of over 55% in size
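HEK293T cells expressing luciferase-tagged ELG1 (2,000/well) received 5-Fluorouridine plus compound or DMSO for 16 hr at 37 °C. Luciferase was read by ONE-Glo luminescence after 30 min at room temperature.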
HT1080 IDH1KD tx = HT-1080 IDH1 knockdown cell toxicity (counter line) | hit rate 2% among 360,000 | Potency, µM (series often up to 46.1 µM), most hits filed as cytotoxic | HT-1080 IDH1 knockdown viability, ATP luminescence, 48 h | AID 686971
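HT-1080-IDH1KD cells (IDH1 knocked down), 750/well in RPMI with 5% FBS, treated with compound 48 h at 37 degrees C. Viability by CellTiter-Glo luminescence, normalised to DMSO and no-cell wells; concentration-response curves classed.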
DT40 TDP1 no CPT = qHTS for Inhibitors of human tyrosyl-DNA phosphodiesterase 1 (TDP1): qHTS in cells in absence of CPT; DT40 Tdp1-/- hTDP1 cells, no CPT, ATP luminescence, 48 h; hit rate 15% among 420,000; Potency, µM (highest dose often 46.2 µM), usual class: inhibitors; AID 686978, 2013; further: nearly all actives have a fitted effect of over 55% in size
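Cells were dispensed at 400 per well, compounds added by pin tool, plates incubated ≥48 hr at 37 °C, then CellTiter-Glo added for 30 min at room temperature before luminescence reading. Line: DT40 Tdp1-/- complemented with hTDP1; camptothecin omitted.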
TDP1 cell CPT = DT40-hTDP1 cell growth loss with CPT; chicken DT40 Tdp1-/-;hTDP1 cells + 20 nM CPT, ATP luminescence, 48 h; Potency, µM (highest dose often 46.2 µM), hits mostly inhibitors; hit rate 12% among 420,000; AID 686979; further: nearly all actives have a fitted effect of over 55% in size
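Chicken DT40 Tdp1-/- cells complemented with human TDP1, 400 cells/well, exposed to compounds plus 20 nM camptothecin for at least 48 h at 37 C; viability read as ATP content by CellTiter-Glo luminescence.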
IL-1B inflam inh = inhibitors of inflammasome signaling (IL-1 beta secretion) | THP-1 LPS/ATP IL-1B secretion, AlphaLISA, 16 h; active compounds read low | hit rate 4.7% among 360,000 | activity change, % at 57.5 µM; in the data active means activity change below about -50%; inconclusive means mostly about -30% to -49%
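THP-1 cells pretreated 1 hr with compounds (up to 57.5 uM final), then stimulated with LPS (250 ng/mL final) plus ATP (1.25 mM final); secreted IL-1B measured by AlphaLISA after 16 hr, decreased signal indicating inhibition.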
HT1080-NT tox = kills 2HG-producing HT-1080-NT fibrosarcoma cells; HT-1080-NT fibrosarcoma viability, CellTiter-Glo ATP luminescence, 48 h; Potency, µM (series often up to 46.1 µM), hits mostly cytotoxic; hit rate 1.6% among 360,000;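 further: NT is the 2HG producing partner of a matched IDH1 knockdown line; nearly all actives have a fitted effect of over 55% in size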
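Luminescent CellTiter-Glo readout after 48 hours of compound exposure at 37 degrees C defined viability of HT-1080-NT cells. Activity was normalized to DMSO wells and cell-free media wells; concentration-response curves were fitted and assigned curve classes.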
A number is an active result; – = inactive; ? = inconclusive; · = no result shown. Unless noted, the call rests on the fitted dose curve; in most records, active means well fitted curve in the direction sought with a large enough effect; inconclusive means small, poorly fitted or top-dose-only effect, or another doubt; inactive means no such curve, though single readings can be large; an effect the other way counts as inactive or inconclusive.

SMILES	ELG1 repair inh	HT1080 IDH1KD tx	DT40 TDP1 no CPT	TDP1 cell CPT	IL-1B inflam inh	HT1080-NT tox
CCc1nc2ccc(C(=O)NCCOc3ccc(OC)cc3)cn2c1N(C)Cc1ccc(N(C)C)cc1	·	–	?	23µM	–	?
COc1ccc(Cl)cc1C(=O)OCC(=O)Nc1sccc1C(N)=O	23µM	–	–	–	–	–
CCCCCCCCCCCCCCCCOCCOCCOCCOCCOCCOCCOCCOCCOCCOCCOCCOCCOCCOCCOCCOCCOCCOCCOCCOCCO	·	·	7.5µM	24µM	·	·
Cc1ccc(O)c(C(=O)c2cnc3c(c2)COc2ccccc2-3)c1	16µM	–	?	–	–	–
CN(C(=O)Nc1ccc(F)cc1)[C@H]1C[C@H]2c3[nH]c4ccccc4c3CCN2C(=O)[C@H]1CO	·	–	–	–	–	–
Cc1cc(C)nc(NC(=O)/C=C/c2ccccc2Cl)c1	?	–	?	–	?	–
CCCCC[C@@H]1C=C(C(=O)O)[C@H](c2ccc(F)cc2)N1S(=O)(=O)c1ccc(C)cc1	–	–	–	–	–	–
CCOC(=O)N1CCN(C(=O)CSCC(=O)Nc2nc(-c3ccc(OC)cc3)cs2)CC1	–	–	21µM	?	–	–
CCCCCCC1CC(=O)NC(=S)N1 (stereo not given)	–	–	–	–	–	–
Cc1cccc(OCCCN2CCOCC2)c1	–	–	–	–	–	–
CCOCCCn1c(SCC(=O)Nc2ccc3[nH]c(=O)[nH]c3c2)nc2ccccc2c1=O	–	–	–	?	-54	–
CCOC(=O)c1c(C)[nH]c(C(=O)OCc2ccc(C)cc2)c1C	·	–	–	–	–	–
CC/C(=N\N=C1\SC(C)C(=O)N1Cc1ccco1)c1ccccc1 (stereo not given)	–	–	?	?	–	–
COc1ccc(C(=O)Nc2nc(-c3nnn(-c4ccc(F)cc4F)c3C)ns2)cc1	·	·	13µM	15µM	·	·
Cc1ccccc1C(=O)NC(CC(C)C)C(=O)NN1C(=O)c2ccccc2C1=O (stereo not given)	–	–	–	–	–	–
NC(=O)C(C(=O)/C=C/c1ccc(Cl)cc1)=C1SCCS1	?	?	8.2µM	3.3µM	-99	–
COc1ccc(Cc2c(-c3ccc(C)cc3)nc3ccc(Cl)cn23)c(C)c1	·	?	23µM	23µM	–	?
Cn1c(N2CCN(C(c3ccccc3)c3ccccc3)CC2)nc2c1c(=O)[nH]c(=O)n2C	?	–	18.4µM	20.6µM	–	–
Cc1ccc(CNS(=O)(=O)c2c(C(=O)N3CCC(C)CC3)c(C)n(C)c2C)cc1	·	·	–	–	·	·
COC(=O)c1c(NC(=O)c2c(-c3ccccc3Cl)noc2C)sc2c1CCC2	?	–	18µM	18µM	–	–
CC(C)OP(=O)(Nc1cccc2ccccc12)OC(C)C	–	–	–	–	–	–
CCCCNC(=S)NNC(=O)c1cc(C2CC2)nc2ccccc12	–	–	3.66µM	?	–	–
Cc1ccc(/C=C2\CCC(C3CCCC3)C2=O)cc1 (stereo not given)	?	–	–	–	–	–
Cc1nn(C)c(Cl)c1NC(=O)OCc1ccc(F)cc1	?	–	16.4µM	?	–	–
COC(=O)[C@H]1[C@@H](C)N(Cc2ccccc2)C(=O)N[C@H]1c1cccc(C(F)(F)F)c1	·	–	?	–	–	–
SMILES	ELG1 repair inh	HT1080 IDH1KD tx	DT40 TDP1 no CPT	TDP1 cell CPT	IL-1B inflam inh	HT1080-NT tox
O=[N+]([O-])c1cccc(N=Nc2ccc(O)cc2O)c1	·	5.8µM	5.2µM	3.3µM	-68	?
O=C(Nc1ccc2c(c1)OCCO2)C(=O)c1c[nH]c2ccccc12	?	?	?	10µM	?	7.3µM
O=c1n(Cc2ccc([N+](=O)[O-])cc2)c2ccccc2c2nc(-c3ccccc3)nn12	·	·	?	7.31µM	·	·
CN1CCN(C(CNC(=O)c2cccc(F)c2)c2ccc3c(c2)OCO3)CC1 (stereo not given)	·	·	–	–	·	·
C/C(=N\NC(=S)Nc1ccccc1C)c1cc2ccccc2o1	?	–	5.2µM	4.1µM	–	–
COc1ccccc1OCCn1c(SCC(=O)O)nc2ccccc21	–	–	–	–	–	–
COc1ccccc1NC(=O)CN1CCCCCC1	–	–	–	–	–	–
